Source: PubChem
Hits are enriched below; roughly 5.8% of the tested compounds scored in any of these assays.
KB-V1 cytotox: qHTS assay for MDR1-selective chemotherapeutics: Primary screen using the drug-selected MDR subline cells KB-V1 | KB-V1 MDR cells viability, CellTiter-Glo, 72 h | Potency, µM (doses to about 46.1 µM), most hits filed as cytotoxic | 400,000 tested, 3.4% active; also: % is scaled to controls: 0 for no effect and ±100 for the full control effect; nearly all actives have a fitted effect of over 60% in size
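Cytotoxicity via CellTiter-Glo luminescence after 72 h compound exposure at 37 degrees C. Cells: drug-selected KB-V1 line, DMEM phenol-red free plus 10% FBS. Compounds tested at multiple concentrations; normalized data fitted to concentration-effect curves.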
PINK1 expr mod: A Quantitative High throughput Screen to Identify Chemical Modulators of PINK1 Expression; PINK1 immunofluorescence, high-content cytometry, 24 h; Potency, µM (doses to about 76.6 µM), for the others: at the highest dose activation (PINK1 increase), actives largely listed as activators; 410,000 tested, 0.2% active; AID 624263, 2012; active = well fitted activation curve with a large enough effect; inconclusive = small, poorly fitted or top-dose-only effect; cell line not stated here; also: % of control where 0% means no effect; nearly all actives have a fitted effect of over 65% in size
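Decision-based qHTS: stable cells, 24 h exposure to five compound concentrations, CCCP as control. Fixed cells stained for PINK1 plus nuclear, mitochondrial and cell markers, cytometer read.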
SW480 rerep: A quantitative high throughput screen for small molecules that induce DNA re-replication in SW480 colon adenocarcinoma cells; SW480 DNA re-replication, Hoechst DNA content imaging, 48 h; Potency, µM (doses to about 46.1 µM), without a hit: top-dose re-replication activation, actives largely listed as activators; 340,000 tested, 1.8% active; AID 624297, 2012; also: % of control where 0% means no effect; nearly all actives have a fitted effect of over 55% in size
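250 cells/well; 23 nL cpd via pin tool; 48 hr, 37 C, 5% CO2; Hoechst 40 min; imager read of total nuclear intensity, ex 405/em 500-530 nm.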
KB-3-1 cytotox: qHTS assay for MDR1-selective chemotherapeutics: Primary screen using the parental adenocarcinoma cell KB-3-1; 400,000 tested, 1.4% active; KB-3-1 viability, CellTiter-Glo ATP luminescence, 72 h; Potency, µM (top dose mostly 46.1 µM), most hits filed as cytotoxic; also: % is scaled to controls: 0 for no effect and ±100 for the full control effect; nearly all actives have a fitted effect of over 60% in size
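Multi-concentration cytotoxicity screen in KB-3-1 cells grown in DMEM lacking phenol red with 10% FBS. After 72 h at 37 °C with compound, ATP-dependent luminescence was recorded.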
12-LOX inh: Primary qHTS assay for inhibitors of human arachidonate 12S-lipoxygenase (ALOX12): Round 2; Polyunsaturated fatty acid lipoxygenase ALOX12 (Homo sapiens), P18054; purified 12hLO, xylenol orange hydroperoxide absorbance; Potency, µM (doses to about 108 µM), for inactives: at the highest dose activity change, negative = inhibition, most hits filed as inhibitors; 580,000 tested, 1.1% active; also: % is scaled to controls: 0 for no effect and ±100 for the full control effect
Target sequence (P18054 whole entry, looked up): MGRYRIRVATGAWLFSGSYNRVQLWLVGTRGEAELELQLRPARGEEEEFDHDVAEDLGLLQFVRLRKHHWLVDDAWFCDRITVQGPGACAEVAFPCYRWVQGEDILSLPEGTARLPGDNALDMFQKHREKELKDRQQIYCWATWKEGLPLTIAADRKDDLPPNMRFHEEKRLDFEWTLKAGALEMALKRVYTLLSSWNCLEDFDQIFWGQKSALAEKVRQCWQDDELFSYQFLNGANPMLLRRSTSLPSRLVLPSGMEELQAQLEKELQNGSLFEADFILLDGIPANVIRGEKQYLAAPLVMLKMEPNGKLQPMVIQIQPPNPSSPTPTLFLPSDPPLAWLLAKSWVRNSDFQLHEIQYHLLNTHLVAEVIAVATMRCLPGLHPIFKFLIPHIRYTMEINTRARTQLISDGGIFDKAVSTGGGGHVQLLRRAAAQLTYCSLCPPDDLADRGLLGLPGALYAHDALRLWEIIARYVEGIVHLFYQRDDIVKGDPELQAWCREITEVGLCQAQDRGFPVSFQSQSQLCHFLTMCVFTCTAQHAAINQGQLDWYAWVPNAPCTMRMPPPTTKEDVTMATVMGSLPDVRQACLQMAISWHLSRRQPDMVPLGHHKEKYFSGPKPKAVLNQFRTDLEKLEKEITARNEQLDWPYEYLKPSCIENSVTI
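Purified human 12hLO (150 nM final) in 25 mM Hepes, 0.01% Triton X-100, pH 7.0 was preincubated 15 min at room temperature with compound. Then 40 uM arachidonic acid was added, 30 min. Hydroperoxide was read by Fe-XO absorbance ratio 573/405 nm.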
MCF10A rereplic: A quantitative high throughput screen for small molecules that induce DNA re-replication in MCF 10a normal breast cells | MCF 10A DNA re-replication, Hoechst nuclear intensity, 48 h | Potency, µM (series often up to 46.1 µM), for inactives: at the top dose activity, positive = re-replication, usual class: activators | 350,000 tested, 2.9% active; also: % of control where 0% means no effect; nearly all actives have a fitted effect of over 50% in size
* = called active by the depositor; i = inactive; ? = inconclusive; . = no result shown; ! = not active in a repeat; [ ] = dose if it differs, or a comment. Unless noted, calls follow the shape of the dose curve; as a rule, active = well fitted curve in the direction sought with a large enough effect; inconclusive = small, poorly fitted or top-dose-only effect, or another doubt; inactive = no such curve, though single readings can be large; an effect the other way counts as inactive or inconclusive. Potency is read from the fitted curve at half-maximal effect.

SMILES	KB-V1 cytotox	PINK1 expr mod	SW480 rerep	KB-3-1 cytotox	12-LOX inh	MCF10A rereplic
C[n+]1ccc(/C=C/c2cc[n+](C)c3ccccc23)c2ccccc21	i	3.98µM*	.	?	.	.
CCOC(=O)c1c(NC(=O)C(=O)NCc2ccccc2)sc2c1CC(C)(C)OC2	.	.	.	.	15.8%	.
CCc1nnc2sc(-c3ccc(CNC(=O)C(C)(C)Oc4ccc(Cl)cc4)cc3)nn12	.	.	.	.	67.7%	.
O=C(N[C@@H]1C/C=C\C[C@H](CC(=O)N(CCO)Cc2ccccc2)C(=O)N[C@@H](Cc2ccccc2)COC1=O)OCC1c2ccccc2-c2ccccc21	i	0.6%	?	?	0.3%	13µM*
O=c1c2c([N+](=O)[O-])cc([N+](=O)[O-])cc2sn1-c1ccc(Br)cc1	i	0.9%	?	i	.	12.5%
CCOC(=O)c1oc2ccc(S(=O)(=O)NCC3Cn4cccc4C(=O)N3C)cc2c1C (stereo unspecified)	.	.	.	.	35.5µM*	.
O=C(Nc1ccc2c(c1)OCO2)c1ccc(N2CCCC2)c([N+](=O)[O-])c1	23.1µM*	-0.9%	11.1%	i	-7.5%	10.6%
COc1ccccc1-n1cnc2cc(NS(=O)(=O)c3ccc(Br)cc3)ccc21	11.6µM*	-0.2%	14.4%	i	?	?
CCN(CC)S(=O)(=O)c1ccc(C)c(NC(=O)CSc2nc3ccc(C)cc3[nH]2)c1	14.6µM*	?	.	i	-31.5%	4.6%
CCCCn1cnc2c1c(=O)n(CC(=O)Nc1c(CC)cccc1CC)c(=O)n2CCC	.	.	.	.	3.9%	.
CCOC(=O)c1c(N)n(-c2ccc(N)cc2)c2nc3ccccc3nc12	i	1.9%	-325.4%	i	-21.1%	-6.9%
COc1ccc(C(=O)CCN(C)C)c2ccccc12	i	1.6%	.	i	.	.
COc1ccc(O)c(-c2nc(N)nc(N)n2)c1	i	0.4%	?	?	6.3%	7.31µM*
COc1cccc(/C=N/N2C(=O)CSC2=S)c1O	?	1.2%	?	i	35.5µM*	-24.5%
O=C1c2ccccc2C(=O)N1CC(=O)N1c2ccccc2Sc2ccc(C(F)(F)F)cc21	18.4µM*	-0.9%	0.0%	i	-19.3%	13.9%
NC(=O)C1CCN(C(=O)/C=C/c2ccc(C(F)(F)F)cc2)CC1	.	.	.	.	-4.4%	.
CN1CCC(N(C)C(=O)c2ccccc2Nc2ccc(SC(F)F)cc2)CC1	i	28.6%[38.3 µM]	-4.5%	i	2.9%	8.2µM*
COc1ccc(N2CCN(C(=O)CC34CC5CC(CC(C5)C3)C4)CC2)c([N+](=O)[O-])c1	18.4µM*	26.1%	4.0%	?	-0.1%	?
CC(C)C(=O)N1Cc2ccccc2CC2(CCCN(Cc3ccccn3)C2)C1 (stereo unspecified)	.	.	.	.	1.0%[6.33 µM]	.
C=CCOc1nc2c(c(=O)n(C)c(=O)n2C)n1Cc1ccccc1Cl	7.31µM*	8.4%[38.3 µM]	-3.0%	?	4.0%	?
COc1ccc(-c2cc(C(F)(F)F)nc(N3CCN(C)CC3)n2)cc1	11.6µM*	10.3%	-2.7%	?	?	?
Oc1ccccc1C1SC(c2ccccc2O)SC(c2ccccc2O)S1 (stereo unspecified)	i	-2.1%	?	?	?	6.51µM*
COC(=O)c1ccccc1NC(=O)c1nc(-c2ccc(C)cc2)n2c1CCCCC2	14.6µM*	-1.0%	.	?	0.0%	.
CSc1nc2ccccc2c(=O)n1CC(=O)c1ccccc1	.	.	.	.	-27.2%	.
Cc1ccc2c(CN(C)Cc3ccc(OC(F)F)cc3)cc(=O)oc2c1C	16.4µM*	3.3%	-12.7%	?	-0.7%	15.3%
SMILES	KB-V1 cytotox	PINK1 expr mod	SW480 rerep	KB-3-1 cytotox	12-LOX inh	MCF10A rereplic
COCCOC1CCOC2(CCN(C(=O)Nc3ccc(OC)cc3)CC2)C1 (stereo unspecified)	.	.	.	.	26.8%	.
O=C(O)c1cc(S(=O)(=O)N2CCN(C(c3ccccc3)c3ccccc3)CC2)ccc1Cl	i	-0.6%	-0.6%	i	39.8µM*	21.2%
c1ccc(-c2cc(-c3nc4ccccc4[nH]3)c3ccccc3n2)cc1	16.4µM*	-2.8%	-1.1%	16.4µM*	-10.5%	?
Cc1cc(NC(=O)Cn2cccc2-c2nc(-c3ccc4c(c3)OCO4)no2)n[nH]1	.	.	.	.	-12.3%	.
Cc1cccc(C(=O)N(Cc2cccs2)C2CC2)c1	.	.	.	.	-8.1%	.
CN1CCC(NCCC(c2ccc(F)cc2)c2ccc(Cl)cc2)CC1 (stereo unspecified)	?	-2.2%	?	16.4µM*	0.0%	?
Cc1c(C(=O)O)sc2nc(/C=C/c3ccccc3OC(F)F)[nH]c(=O)c12	i	1.7%	23.1µM*	i	-29.8%	25.9µM*
COC(=O)c1ccc(/C=N/OCc2ccc(C(=O)OC)cc2)cc1	.	.	.	.	-54.5%	.
COC(=O)c1c(C)[nH]c(C(=O)C(C)OC(=O)C2CC2)c1C (stereo unspecified)	11.6µM*	1.4%	2.1%	?	?	1.9%
Cc1ccccc1OCC(=O)N1N=C(c2cccnc2)CC1(O)C(F)(F)F (stereo unspecified)	20.6µM*	-1.8%	-6.3%	i	14.1%	-11.1%
CN(C)CCNc1ccc(CO)c2oc3ccc(O)cc3c(=O)c12	i	-6.4%	?	16.4µM*	?	26.6%
COCc1cc(C[C@@H]2CC[C@H](O)[C@@H](CNC3CCCCC3)O2)no1	.	.	.	.	5.4%[176 µM]	.
COc1ccc(-c2cc(C)no2)cc1S(=O)(=O)CCC(=O)Nc1cc(C)cc(C)c1	.	.	.	.	3.2%	.
CC(C)c1ccc(C2C3=C(COC3=O)Nc3c2c(=O)n(C)c(=O)n3C)cc1 (stereo unspecified)	.	.	.	.	-0.7%	.
Nc1c(C(=O)Nc2ccccc2)c2nc3ccccc3nc2n1-c1ccc(O)cc1	i	10.1%	7.31µM*	i	0.0%	14.6µM*
CC(=O)Nc1ccc(NC(=O)c2nc(S(=O)(=O)Cc3ccccc3)ncc2Cl)cc1	i	-2.4%	-18.8%	i	-0.1%	?
COc1cc(C(=O)Nc2nc(-c3ccc(C)cc3)cs2)ccc1OCC(=O)N1CCOCC1	i	3.1%	-88.3%	i	-7.2%	21.3%
COc1cccc(NC(=O)C(Sc2nnc3ccccn23)c2ccccc2)c1 (stereo unspecified)	20.6µM*	4.8%	-2.7%	i	-0.3%	?
COc1ccc(OC)c(/C=C/C(=O)N2CCCc3ccccc32)c1	?	-1.0%	10.4%	i	-16.9%	-0.1%
O=C(NC1CC2CCC1C2)c1ccccc1Cl (stereo unspecified)	.	.	.	.	10.9%	.
C[C@]1(CO)[C@H]2Cc3sc(NC(=O)c4ccco4)nc3[C@@H](CC(=O)N3CCC(C(N)=O)CC3)[C@]2(C)CC[C@H]1O	.	.	.	.	6.4%	.
